# Assay results taken from PubChem BioAssay (NCI).
# The panel holds about 79,000 compounds, 15% with a hit somewhere; the sample as a whole holds those more often. A number with no mark means an inactive call. Calls of active or inactive are those of the source. Rule as the data show it: active = growth inhibition above about 70%; inactive = the rest. *1 amine or outer side, *2 acyl side, *3 side chain or, on linkers, in order; H or OH if unused. Where a SMILES comes first, the peptide text is derived from it. [ ]: non-standard residue; d: D form. X8 = C=CCC(O[*:1])C(=O)[*:2]; NMeV = CN[CH](C(=O)O)C(C)C; NMeA = CN[CH](C)C(=O)O; βAla = NCCC(=O)O
# Legend:
# [1] = NCI Yeast Anticancer Drug Screen. Data for the rad50 strain (AID 155);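 also: 0% = growth of vehicle-only cultures of the same strain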; settings: S. cerevisiae rad50 strain growth inhibition; at 50.0 µM; hits give high values
# Summary of the method: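 Readout: growth inhibition relative to vehicle-treated cultures. Compound exposure was carried out in a genetically defined yeast strain deficient in DNA damage repair.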
# [2] = NCI Yeast Anticancer Drug Screen. Data for the mec2-1 strain (AID 157); settings: S. cerevisiae mec2-1 strain, at 50.0 µM, hits give high values
# Summary of the method: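 Using mec2-1 yeast: add compound, measure growth, express inhibition versus vehicle-treated cultures.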
# [3] = NCI Yeast Anticancer Drug Screen. Data for the sgs1 mgt1 strain (AID 161);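 also: 0% = growth of cultures given vehicle only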; settings: S. cerevisiae sgs1 mgt1 strain, at 50.0 µM, hits give high values
# Summary of the method: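 Compounds are added to genetically altered yeast, and growth is compared with cultures given vehicle alone to give percent inhibition.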
# [4] = NCI Yeast Anticancer Drug Screen. Data for the cln2 rad14 strain (AID 165);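 also: 0% = growth equal to vehicle treated cultures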; settings: S. cerevisiae cln2 rad14 strain, at 50.0 µM, hits give high values
# Summary of the method: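 Yeast strain cln2 rad14, bearing defects in cell cycle control and DNA repair, serves as the test system; values reflect growth inhibition compared with vehicle.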
# [5] = NCI Yeast Anticancer Drug Screen. Data for the bub3 strain (AID 167); settings: S. cerevisiae bub3 mutant strain, at 50.0 µM, hits give high values
# Summary of the method: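 Readout: yeast growth inhibition, expressed relative to vehicle-only wells. The test organism is a mutant strain from a panel with lesions in DNA repair or checkpoint genes.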
# [6] = NCI Yeast Anticancer Drug Screen. Data for the mlh1 rad18 strain (AID 175); settings: S. cerevisiae mlh1 rad18 strain growth inhibition; at 50.0 µM; hits give high values
# Summary of the method: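 Steps: expose repair-defective yeast to compound; measure growth; express inhibition against vehicle-treated controls.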
Structure (SMILES),growth inhibition [1],growth inhibition [2],growth inhibition [3],growth inhibition [4],growth inhibition [5],growth inhibition [6]
C[N+]1(C)CCC(O)CC1,-5.5%,7.2%,-3.1%,-13.4%,14.9%,1%
CCCCc1c(O)c(N=NC(N)=S)c2ccccc2c1O,14.9%,8.45%,36.8%,-22.1%,32.6%,43.5%
Cc1ccc(CS(=O)(=O)c2ccc(C)cc2)cc1,-3.3%,-0.45%,-4.2%,-36.8%,-22.9%,-2.35%
C=C1C(=O)C[C@@H]2CC(C)(C)C[C@]12CC(=O)O,-11.1%,-41.5%,-1.65%,-7.05%,-9.15%,-17.1%
c1ccc(-c2c3ccccc3c(-c3ccccc3)c3ccccc23)cc1,6.2%,5.95%,6.7%,-3.75%,2.4%,19.7%
CC(C)N(CCn1c2c3ccccc3ccc2c2oc(=O)c3ccccc3c21)C(C)C,13.8%,-23.7%,-2.8%,12%,-2.95%,-8%
O=C1CCCc2c1cc1c3c(cccc23)CC1,-9.9%,-23.2%,0.7%,-15.6%,9.8%,-1.85%
COc1ccc2c(=O)cc(-c3ccncc3)oc2c1OC,40.2%,7.8%,-4.05%,2.3%,-47%,31.2%
C=CCC1OC(=O)CCNC(=O)C(C)N(C)C(=O)C(C(C)C)N(C)C(=O)C(C(C)CC)NC(=O)C2CCCN2C1=O (stereo not drawn) (cyclo([X8]PI[NMeV][NMeA][βAla]); configuration not given here),15.3%,10.1%,5.55%,11.5%,8.35%,17.8%
O=C1CCCC1C(=O)c1ccccc1.O=C1CCCC1C(=O)c1ccccc1.[Cu] (stereo not drawn),70.9% (active),22.1%,88.5% (active),23.7%,-2%,52.9%
Cc1nc2ccccc2c(=O)o1,-12.2%,7.05%,9.85%,15.1%,-5.65%,-21%
O=C(O)CSc1nc2c(Cl)c(Cl)c(Cl)cc2[nH]1,-11.7%,-14.1%,2%,1.6%,13.2%,-9.9%
CCOC(=O)C1=C(NC(C)(C)C)OC/C1=N\NC(=O)Cc1ccccc1,42.8%,-3.6%,21.2%,16.6%,26.2%,28.1%
COC(=O)C(C)(C#N)/C(C)=C/C(C)C (stereo not drawn),-12.7%,-20.9%,-12.8%,-3.9%,-24.8%,-33%
CSCCC(NC(C)=O)C(=O)O (stereo not drawn),6.1%,1.5%,-14.4%,-3.55%,-4.85%,-8.3%
CN1CCN(C(=O)/C(=C/c2ccccc2)NC(=O)c2ccccc2)CC1,-6.8%,4%,8.05%,-12.7%,0.1%,8.1%
c1cc2c3c(cccc3c1)C1C2C2c3cccc4cccc(c34)C12 (stereo not drawn),-11.6%,18.2%,7.35%,-2.7%,3.9%,0.05%
CCOC(=O)/C(=C\n1c(=S)[nH]c2cc(C)ccc21)C(=O)c1ccccc1,-41.2%,-60.5%,-18.8%,10.8%,-14.2%,-13.5%
O=C(NC1CCCCC1)N(C1CCCCC1)C1CCCCC1,7.65%,9.95%,-2.05%,2.85%,23.9%,1.85%

Structure (SMILES),growth inhibition [1],growth inhibition [2],growth inhibition [3],growth inhibition [4],growth inhibition [5],growth inhibition [6]
O=C1Nc2ccccc2N=NN1CCCl,22.2%,6.4%,-2.85%,1.85%,-7.3%,-18.4%
CCCCN(CCCC)C(=N)c1cccc(OC)c1,-7.9%,-13.4%,-7.35%,-15.3%,2.75%,-17.9%
NC(CSS(=O)(=O)O)C(=O)O (stereo not drawn),3.05%,-2.4%,-1.55%,-31.9%,-12.8%,2.6%
CSC(=NCCCCN=C(NS(=O)(=O)c1ccc(Cl)cc1)SC)NS(=O)(=O)c1ccc(Cl)cc1,-18.1%,-27%,-16.9%,13.9%,-8.8%,-11.2%
COC(=O)C1=CCS(=O)(=O)C1,-7.45%,-7.8%,-4.3%,6.1%,15%,-9.5%
CC(=O)NNc1nc(C)c(C(=O)NNC(=O)C(=O)Nc2ccc([N+](=O)[O-])cc2[N+](=O)[O-])s1,6.45%,-5.65%,-30.9%,32.9%,24.1%,14.8%
CC(=O)OC1C(C)OC(OC(=O)C2CCC3C(C2)OC2(CC(OC(=O)/C=C/c4ccccc4)C(C)CO2)C32CO2)C(OC2OC(C)C(O)C(O)C2O)C1O (stereo not drawn),1.3%,-16.8%,2.3%,13.5%,3.65%,-62.9%
CCOC(=O)C1CC(=O)C=C2CCCCC21 (stereo not drawn),-4.05%,-27.7%,-7.55%,5.35%,-30.1%,13.4%
Cc1ccc(NC(=O)CCC(=O)C2CC(=O)CCC2=O)cc1C (stereo not drawn),-22.6%,-14.8%,-0.7%,5.75%,6.4%,-9.9%
CCOC(=O)C1(c2ccccc2)CCNC(=O)CC1 (stereo not drawn),7.65%,8.2%,16.2%,-14.1%,13.5%,8.6%
O=C(Nc1ccc(S(=O)(=O)N2CCCCC2)cc1)OC1CCCCC1,16.4%,3.75%,-4.2%,23.6%,30.9%,-5.45%
CCCCc1c2cnccc2c(CCCC)c2c1[nH]c1ccccc12,88.8% (active),90.3% (active),91.8% (active),81.9% (active),89.2% (active),88.2% (active)
CCCCc1ccc2nc3cc4ccccc4cc3nc2c1,12.8%,51.1%,32.6%,-16%,20.6%,7.6%
Cc1[nH]c(=O)[nH]c(=O)c1CCS,-12.2%,1.2%,5.3%,37.5%,-20%,-13.2%
CC(=O)CC(=O)CCCCCCCCCCCC(=O)CC(C)=O,-5.15%,-15.4%,-5.45%,-0.1%,13.5%,10.4%
CC(O)c1cccc(NC(=O)Nc2ccc(Cl)c(Cl)c2)c1 (stereo not drawn),12%,83.4% (active),70%,1.15%,43.8%,54.5%
CC(c1ccccc1)/[N+]([O-])=C/c1ccccc1 (stereo not drawn),-31.7%,-33.4%,-46%,-6.7%,-57.2%,-21.6%
CCCCCCOC(=O)C[C@H]1C[C@H](C(=O)OCCCCCC)C1(C)C,-4.45%,-15.6%,1.8%,-36.6%,-21.1%,-7.3%
O=C1c2ccccc2CC12Cc1ccc3c(c1C2=O)CCCC3 (stereo not drawn),-11.2%,-14.4%,-3.85%,-30.2%,-3.55%,-33.5%
